Data published in PubChem BioAssay AID1159580 (chemical genetic matrix, 2015).
Values joined by “and” are separate entries in the source; they are usually repeats but may differ in a detail not shown here. Equal entries are not always repeated. Out of some 5,500 compounds screened, about 2,000 (36%) were called active. Roughly 18% stayed inconclusive and do not appear here. Cut-off read from the data, not from the text of the source: active = normalized growth mostly below about 0.91 (no sharp cut-off); inconclusive = no clear call, values can overlap the other calls; inactive = mostly above about 0.92. The list shows a part of the results.

Experiment: chemical genetic growth profiling, strain panel (AID 1159580);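 note: tested at 20 µM; growth read once vehicle control cultures reached saturation at 30 °C; 1 = growth at the plate median or of vehicle wells; lower values mean less growth of the strain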
Details: S. cerevisiae deletion strains, growth OD

Measured: normalized growth

COCCOC(=O)C1=C(C)NC(C)=C(C(=O)OC(C)C)C1c1cccc([N+](=O)[O-])c1 (stereo not given)
inactive: locus YAL013W, strain DEP1, hits give low values 1.01 | locus YAL021C, strain ccr4, hits give low values 1.04 | locus YAL026C, strain drs2, hits give low values 1.02 | locus YAL030W, strain snc1, hits give low values 1.02 | locus YAL040C, strain CLN3, hits give low values 1 | locus YBL061C, strain skt5, hits give low values 1.02 | locus YBR009C, strain hhf1, hits give low values 0.988 | locus YBR021W, strain FUR4, hits give low values 1.01 | locus YBR023C, strain chs3, hits give low values 1.02 | locus YBR171W, strain sec66, hits give low values 1.02 | locus YBR229C, strain ROT2, hits give low values 0.999 | locus YBR231C, strain swc5, hits give low values 0.996 | locus YBR279W, strain paf1, hits give low values 0.992 | locus YCL011C, strain gbp2, hits give low values 1.02 | locus YCL016C, strain dcc1, hits give low values 1.01 | locus YCL029C, strain bik1, hits give low values 1.02 | locus YCL061C, strain MRC1 (second series), hits give low values 1.01 | locus YCL069W, strain vba3, hits give low values 1.02 | locus YCR088W, strain abp1, hits give low values 1.01 | locus YDL005C, strain med2, hits give low values 1.01 | locus YDL035C, strain GPR1, hits give low values 1.01 | locus YDL040C, strain nat1, hits give low values 0.999 | locus YDL074C, strain BRE1, hits give low values 0.996 | locus YDL101C, strain DUN1, hits give low values 1.01 | locus YDL134C, strain PPH21, hits give low values 1.01 | locus YDL185W, strain tfp1, hits give low values 1.02 | locus YDL192W, strain arf1, hits give low values 1.02 | locus YDR001C, strain nth1, hits give low values 1.01 | locus YDR069C, strain doa4, hits give low values 0.982 | locus YDR101C, strain arx1, hits give low values 1.01 | locus YDR137W, strain rgp1, hits give low values 0.925 | locus YDR150W, strain NUM1, hits give low values 1.01 and 0.999 | locus YDR159W, strain sac3, hits give low values 0.967 | locus YDR162C, strain NBP2, hits give low values 0.992 | locus YDR195W, strain ref2 1.01 | locus YDR297W, strain sur2, hits give low values 1.01 | locus YDR318W, strain mcm21, hits give low values 1.01 | locus YDR334W, strain swr1, hits give low values 1 | locus YDR335W, strain msn5, hits give low values 1.01 | locus YDR363W, strain ESC2, hits give low values 1.01 | locus YDR388W, hits give low values 1.01 | locus YDR392W, strain spt3, hits give low values 0.977 | locus YDR502C, strain sam2, hits give low values 1 | locus YEL003W, strain gim4, hits give low values 1.01 | locus YEL037C, strain rad23, hits give low values 1.01 | locus YEL061C, strain CIN8 (second series), hits give low values 1 | locus YEL061C, strain CIN8, hits give low values 1 | locus YER002W, strain NOP16, hits give low values 0.993 | locus YER015W, strain faa2, hits give low values 1.01 | locus YER016W, strain bim1, hits give low values 0.989 | locus YER110C, hits give low values 1.02 | locus YER111C, strain swi4, hits give low values 1.02 | locus YER155C, strain BEM2 (second series), hits give low values 1.03 | locus YER155C, strain BEM2, hits give low values 1.02 | locus YER167W, strain BCK2, hits give low values 1.01 | locus YFR010W, strain ubp6, hits give low values 1.01 | locus YGL078C, strain dbp3, hits give low values 1.01 | locus YGL086W, strain mad1, hits give low values 0.992 | locus YGL167C, strain pmr1, hits give low values 1 | locus YGL173C, strain kem1, hits give low values 1.01 | locus YGL227W, strain vid30, hits give low values 1.03 | locus YGL240W, strain doc1, hits give low values 0.984 | locus YGL248W, strain PDE1, hits give low values 1 | locus YGL253W, strain hxk2, hits give low values 1.01 | locus YGR078C, strain PAC10, hits give low values 1 and 0.918 | locus YGR135W, strain pre9, hits give low values 0.997 | locus YGR229C, strain SMI1, hits give low values 1 | locus YGR252W, strain gcn5, hits give low values 0.961 | locus YHR013C, strain ard1, hits give low values 1.02 | locus YHR027C, strain rpn1, hits give low values 1.01 | locus YHR030C, strain SLT2, hits give low values 1.01 and 0.955 | locus YHR079C, strain IRE1 (second series), hits give low values 1 | locus YHR079C, strain IRE1, hits give low values 0.95 | locus YHR094C, strain hxt1, hits give low values 1.01 | locus YHR129C, strain ARP1, hits give low values 0.999 | locus YHR142W, strain chs7, hits give low values 1.04 | locus YHR200W, strain rpn10, hits give low values 1.02 | locus YIL066C, strain RNR3, hits give low values 1.01 | locus YIL073C, strain SPO22, hits give low values 1.04 | locus YIL125W, strain kgd1, hits give low values 1.01 | locus YIR030C, strain dcg1, hits give low values 1.01 | locus YJL092W, strain hpr5, hits give low values 1.02 | locus YJL095W, strain BCK1 (second series), hits give low values 1.02 | locus YJL095W, strain BCK1, hits give low values 1 and 0.972 | locus YJL115W, strain asf1, hits give low values 1.02 | locus YJL129C, strain trk1, hits give low values 0.987 | locus YJL134W, strain LCB3, hits give low values 1.01 | locus YJL154C, strain vps35, hits give low values 1 | locus YJL164C, strain tpk1, hits give low values 1.02 | locus YJL166W, strain qcr8, hits give low values 1.02 | locus YJL168C, strain set2, hits give low values 1.01 | locus YJL187C, strain SWE1 (second series), hits give low values 1 | locus YJL187C, strain SWE1, hits give low values 1.01 | locus YJR043C, strain POL32, hits give low values 0.999 | locus YJR066W, strain TOR1, hits give low values 0.946
